The values that follow come from PubChem BioAssay AID493243 (Broad Institute, 2011).

Calls of active or inactive are those of the source. No rule for the calls is given here.

A short description of the assay: GFP fluorescence signal inhibitors, dose response, artefact control, biochemical, plate reader, dry powder (AID 493243). As to conditions: GFP fluorescence counter-screen. For orientation: A counterscreen serves to expose hits that act by an unwanted route or on another target.

As to `CCn1nc(/C=C/c2ccccc2)nc2c(=O)n(C)c(=O)nc1-2`, the half-maximal activity concentration (AC50) (commonly the concentration giving half of the maximal activity seen) was 221 nM (active).
